Assay results: PubChem BioAssay (NCATS)
Values joined by “and” are separate entries in the source; they are usually repeats but may differ in a detail not shown here. Equal entries are not always repeated. Inconclusive results are not listed. Active and inactive are the calls of the source. Unless noted, calls follow the shape of the dose curve; as a rule, active = well fitted curve in the direction sought with a large enough effect; inconclusive = small, poorly fitted or top-dose-only effect, or another doubt; inactive = no such curve, though single readings can be large; an effect the other way counts as inactive or inconclusive.

Assays:
[1] = target: Arylsulfatase A (Homo sapiens) (UniProt P15289); assay: qHTS screen for enhancers of Arylsulfatase A (ASA1): LOPAC Validation Assay (AID 720538); also: potency is read from the fitted curve at half-maximal effect
Arylsulfatase A (Homo sapiens), sequence (P15289 whole entry, looked up): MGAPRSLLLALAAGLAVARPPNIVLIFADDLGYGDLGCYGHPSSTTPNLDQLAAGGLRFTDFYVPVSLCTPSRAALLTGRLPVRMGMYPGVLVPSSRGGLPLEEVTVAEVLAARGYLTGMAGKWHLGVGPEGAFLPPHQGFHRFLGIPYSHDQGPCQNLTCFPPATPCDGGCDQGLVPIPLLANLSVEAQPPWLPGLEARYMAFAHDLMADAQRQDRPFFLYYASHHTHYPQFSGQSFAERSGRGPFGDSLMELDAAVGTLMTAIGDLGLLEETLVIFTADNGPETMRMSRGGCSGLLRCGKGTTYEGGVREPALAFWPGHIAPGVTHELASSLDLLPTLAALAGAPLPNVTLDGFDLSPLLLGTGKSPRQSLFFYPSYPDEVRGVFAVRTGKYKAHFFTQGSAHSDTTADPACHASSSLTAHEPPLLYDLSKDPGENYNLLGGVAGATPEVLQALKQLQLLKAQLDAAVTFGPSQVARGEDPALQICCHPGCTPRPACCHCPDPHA
Summary of the method: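 MLD patient fibroblasts (SV40, ASA-I179S), 1536-well; adhere 6 hrs; cpd 48h, 37 degree C, 5% CO2; pNCS 0.5mM final in lysis buffer, 14h RT; stop 1N NaOH final; fluor. Ex525/Em598.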

[2] = qHTS for compounds that reverse cellular toxicity of Amyloid beta (A-beta) peptide in yeast: LOPAC Validation Assay (AID 720559);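 also: plate controls were DMSO for no effect and equimolar ferric chloride plus clioquinol rescue for full effect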
Summary of the method: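 Medium dispensed, compounds pinned, A-beta yeast suspension added; plates held at 30 C for 48 hr; absorbance measured at 600 nm to gauge growth; values scaled between DMSO and FeCl3/clioquinol (equimolar) controls.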

[3] = qHTS for Activators of Parkin Expression: LOPAC Validation Assay (NLuc Reporter) (AID 720572; also: potency is read from the fitted curve at half-maximal effect)
Summary of the method: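 Neuronal line stably carrying a FLuc/NLuc coincidence reporter under the Parkin promoter, seeded 24 h, then dosed in 7-point series for 24 h at 37 C. NLuc luminescence read after FLuc; normalized to DMSO and positive control (100%).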

[4] = qHTS for Activators of Parkin Expression: LOPAC Validation Assay (FLuc Reporter) (AID 720573)
Summary of the method: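 Cells seeded, 24 h; compounds pinned, 7-pt dose response; 24 h at 37 C/5% CO2; volume reduced; FLuc reagent 10 min RT; luminescence read. Normalization: DMSO = 0, positive control = 100%.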

[5] = target: T1, Hexokinase-4 (Homo sapiens) + Glucokinase regulatory protein (Homo sapiens) (UniProt P35557+Q14397); assay: qHTS assay for inhibitors of recombinant human GCK-GKRP interaction: Diaphorase-coupled assay (AID 743205)
T1 sequence (P35557 whole entry, looked up): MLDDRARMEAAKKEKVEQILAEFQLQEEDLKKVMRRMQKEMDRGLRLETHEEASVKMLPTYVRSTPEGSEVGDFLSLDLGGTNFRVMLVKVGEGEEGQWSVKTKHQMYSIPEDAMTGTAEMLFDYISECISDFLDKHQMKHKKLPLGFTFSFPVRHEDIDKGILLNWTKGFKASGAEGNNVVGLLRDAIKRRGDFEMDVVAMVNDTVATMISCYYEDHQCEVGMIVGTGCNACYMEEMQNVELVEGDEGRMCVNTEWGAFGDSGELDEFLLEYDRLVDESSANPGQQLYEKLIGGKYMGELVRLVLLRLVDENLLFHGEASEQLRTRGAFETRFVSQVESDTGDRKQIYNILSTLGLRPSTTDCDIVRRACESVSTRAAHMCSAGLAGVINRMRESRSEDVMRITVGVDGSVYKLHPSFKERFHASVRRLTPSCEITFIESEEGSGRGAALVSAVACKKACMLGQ
T1 sequence (Q14397 whole entry, looked up): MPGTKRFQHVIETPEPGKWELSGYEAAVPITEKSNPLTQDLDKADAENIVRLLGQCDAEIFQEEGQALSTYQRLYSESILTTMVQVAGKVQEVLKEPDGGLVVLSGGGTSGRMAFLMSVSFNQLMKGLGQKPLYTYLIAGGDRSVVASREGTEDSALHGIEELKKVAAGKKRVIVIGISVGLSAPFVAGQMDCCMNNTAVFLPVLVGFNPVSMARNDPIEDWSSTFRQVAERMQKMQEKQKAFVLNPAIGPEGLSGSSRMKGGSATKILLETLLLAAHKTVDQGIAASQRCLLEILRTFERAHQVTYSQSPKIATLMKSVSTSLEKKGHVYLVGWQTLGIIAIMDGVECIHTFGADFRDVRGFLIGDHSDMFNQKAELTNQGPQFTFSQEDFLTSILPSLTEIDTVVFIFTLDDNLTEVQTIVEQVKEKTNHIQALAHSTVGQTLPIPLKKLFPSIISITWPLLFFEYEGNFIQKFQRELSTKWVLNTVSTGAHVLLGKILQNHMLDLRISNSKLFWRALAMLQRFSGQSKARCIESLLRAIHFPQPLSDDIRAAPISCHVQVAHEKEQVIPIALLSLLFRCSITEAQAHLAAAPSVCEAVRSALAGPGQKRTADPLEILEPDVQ
Summary of the method: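 25 mM Hepes pH 7.6, 5 mM glucose, 0.4 mM ATP, 4 U/ml G6PDH; 10 nM each GST-GCK/FLAG-GKRP. Kinetic fluorescence read, 1/min × 30 min. Normalized: DMSO ± enzyme = max/min.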

[6] = target: T1, Hexokinase-4 (Homo sapiens) + Glucokinase regulatory protein (Homo sapiens); assay: qHTS assay for inhibitors of recombinant human GCK-GKRP interaction: ADP-Glo assay (AID 743206);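 also: plate controls were DMSO plus enzyme for no effect and no enzyme for full effect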
Summary of the method: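 GST-GCK and FLAG-GKRP (15 nM each in the dispensed mix, with 2 uM S6P) react with 0.4 mM ATP and 5 mM glucose (final) in Hepes pH 7.6 for 60 min at room temperature. ADP is measured by ADP-Glo luminescence.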

[7] = target: T1, Hexokinase-4 (Homo sapiens) + Glucokinase regulatory protein (Homo sapiens); assay: qHTS assay for inhibitors of recombinant human GCK-GKRP interaction: HTRF assay (AID 743207);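 also: 0% = DMSO with GCK present and -100% = DMSO wells lacking GCK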
Summary of the method: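 5 nM GST-GCK + 5 nM FLAG-GKRP + 2 uM S6P, pH 7.1 buffer (25 mM Hepes, 2 mM MgCl2, 25 mM KCl, 1 mM DTT, Tween/BSA); pin-transferred cpd; anti-FLAG XL665/anti-GST K; 60 min RT; HTRF.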

[8] = qHTS Assay for Identifying Gametocytocidal Compounds (AID 743244); also: potency is read from the fitted curve at half-maximal effect;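 as to max response: % is scaled to controls: 0 for no effect and ±100 for the full control effect; actives lower the fluorescent signal which means gametocytes are killed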; conditions: P. falciparum 3D7 stage III-V gametocytes, alamarBlue, 72 h; max response: stronger effect = lower value
Summary of the method: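 Fluorescence at Ex 525/Em 598 nm, recorded 24 h after alamarBlue addition, reports residual metabolic activity of 3D7 gametocytes (stages III–V) following 72 h compound exposure at 37 °C, 5% CO2.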

[9] = qHTS for small molecule inhibitors of Yes1 kinase: Counter Assay (AID 686950);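 also: no kinase present so only ADP-Glo detection of a fixed ADP amount is tested; luminescence from ADP-Glo reporting ADP in a fixed ATP and ADP mixture; 0% = DMSO wells with ATP plus ADP and -100% = ATP-only wells without ADP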
Summary of the method: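 Enzyme-free ADP-Glo interference check: compounds were preincubated 20 min in buffer, then an ATP/ADP mix (0.08 mM ATP, 0.02 mM ADP final) was added for 60 min at room temperature before two-step ADP-Glo luminescence detection.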

[10] = qHTS assay for small molecule agonists of the antioxidant response element (ARE) signaling pathway measured by Nrf2-dependant transcriptional activity (AID 720636; active = well fitted curve in the direction sought with a large enough effect in the repeat runs; an effect the other way counts as inactive or inconclusive; also: % of control where 0% means no effect)
Summary of the method: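 Nrf2-dependent transcription read as ONE-Glo luciferase signal from ARE-luc HepG2 reporter cells after 16 hr compound treatment at 37 C, 5% CO2, in assay medium with 1% dialyzed FBS.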

[11] = qHTS assay for small molecule agonists of the antioxidant response element (ARE) signaling pathway measured by Nrf2-dependant transcriptional activity - cell viability counter screen (AID 720653; active = well fitted curve in the direction sought with a large enough effect in the repeat runs; an effect the other way counts as inactive or inconclusive; also: % is scaled to controls: 0 for no effect and ±100 for the full control effect); conditions: ARE-bla HepG2 viability, CellTiter-Glo ATP luminescence, 16 h; max response: stronger effect = lower value
Summary of the method: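 ARE-bla HepG2 cells (2,000/well) rested 5 hrs at 37C/5% CO2, then exposed to compounds in DMSO for 16 hrs. Viability was read in the same wells as intracellular ATP by luminescence, 30 min at room temperature after reagent addition.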

[12] = qHTS assay for cell viability of the p53RE-bla HCT-116 cell line (AID 743292); also: % is scaled to controls: 0 for no effect and ±100 for the full control effect; nearly all actives have a fitted effect of over 55% in size
Summary of the method: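 ATP-based luminescent viability (CellTiter-Glo, 30 min RT) after 16 h compound treatment at 37 C of p53RE-bla HCT-116 cells, seeded at 4,000 cells/well and rested 5 h before dosing.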

[13] = qHTS profiling for inhibitors of Plasmodium falciparum (3D7) proliferation (AID 743322; call rule not given here;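 also: infected erythrocytes exposed to compound for 72 h before lysis; 100% = DMSO vehicle wells and 0% = 0.29 µM artemisinin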); conditions: P. falciparum 3D7 proliferation; at 28.7 µM (top of the series) unless noted
Summary of the method: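 Erythrocytes infected with P. falciparum (0.3% parasitemia, 2.5% hematocrit) incubated with compounds 72 h at 37 C, 5% CO2. Lysis with saponin/Triton buffer containing SYBR Green I, overnight at room temperature in the dark; DNA fluorescence (485/535 nm) normalised to 0.29 uM artemisinin and DMSO.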

[14] = qHTS profiling for inhibitors of Plasmodium falciparum (DD2) proliferation (AID 743323; call rule not given here); conditions: lower = more inhibition; at 28.7 µM (top of the series) unless noted
Summary of the method: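 1536-well qHTS; infected RBCs 0.3% parasitemia/2.5% Hct final; cpd 72 h 37 C 5% CO2; lysis buffer + SYBR Green I, o/n RT dark; FI 485/535; norm. to 0.29 uM artemisinin and DMSO, plate-stack corrected.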

[15] = qHTS profiling for inhibitors of Plasmodium falciparum (HB3) proliferation (AID 743324); conditions: Plasmodium falciparum HB3 blood-stage proliferation; at 28.7 µM (top of the series);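 also: 100% = DMSO vehicle wells and 0% = artemisinin-treated control wells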
Summary of the method: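 P. falciparum HB3 grown in erythrocytes (0.3% parasitemia, 2.5% hematocrit final) with compound for 72 h at 37 C, 5% CO2. Parasite DNA detected by SYBR Green after saponin/triton lysis overnight; normalized to 0.29 uM artemisinin and DMSO.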

COC(=O)[C@@H](N)Cc1ccc(O)c(O)c1
active: Potency [1] 33.8 µM
inactive: outcome [2] | Potency [3] | outcome [4] | outcome [5] | outcome [6] | Potency [7] | max response [8] 43.3%

CNCCCN1c2ccccc2CCc2ccccc21
active: Potency [1] 21.3 µM
inactive: outcome [2] | Potency [3] | outcome [4]

NC(N)=N/N=C/c1c(Cl)cccc1Cl
inactive: Potency [1] | outcome [2] | Potency [3] | outcome [4] | outcome [5] | outcome [6] | Potency [7]

COc1cc(C(=O)OCCCN2CCCN(CCCOC(=O)c3cc(OC)c(OC)c(OC)c3)CC2)cc(OC)c1OC
inactive: Potency [1] | outcome [2] | Potency [3] | outcome [4] | outcome [5] | outcome [6] | Potency [7] | max response [8] -8.17% and 18.7%

CC(N=C(NC#N)Nc1ccncc1)C(C)(C)C (stereo not drawn)
inactive: Potency [1] | outcome [2] | Potency [3] | outcome [4] | outcome [5] | outcome [6] | Potency [7] | max response [8] 14.1% and -10.9%

CN(C)CCN(Cc1cccs1)c1ccccn1
inactive: Potency [1] | outcome [2] | Potency [3] | outcome [4] | outcome [5] | outcome [6] | Potency [7] | max response [8] -13% and 5.58%

CCCCNc1ccc(C(=O)OCCN(C)C)cc1
inactive: Potency [1] | outcome [2] | Potency [3] | outcome [4] | outcome [5] | outcome [6] | Potency [7] | max response [8] -1.47% and 12.4%

COCCOC(=O)C1=C(C)NC(C)=C(C(=O)OC(C)C)C1c1cccc([N+](=O)[O-])c1 (stereo not drawn)
inactive: Potency [1] | outcome [2] | outcome [4] | outcome [5] | outcome [6] | Potency [7] | max response [8] 18.6% and 13.2%
active: Potency [3] 2.06 µM

CN(C)CCOC(=O)COc1ccc(Cl)cc1
inactive: Potency [1] | outcome [2] | Potency [3] | outcome [4] | outcome [5] | outcome [6] | Potency [7] | max response [8] 11% and 8.28%

Cc1cc(C)c(/C=C2\C(=O)Nc3ccccc32)[nH]1
inactive: outcome [9] | Potency [1] | outcome [2] | Potency [3] | outcome [4] | outcome [5] | outcome [6] | Potency [7] | max response [8] -7.62% and 20.5%

CCN(CC)CCCN(c1ccccc1)C1Cc2ccccc2C1
inactive: Potency [1] | outcome [2] | Potency [3] | outcome [4] | outcome [5] | outcome [6] | Potency [7]

Cc1nc2ccccn2c(=O)c1CCN1CCC(C(=O)c2ccc(F)cc2)CC1
active: Potency [1] 19 µM
inactive: outcome [2] | Potency [3] | outcome [4] | outcome [5] | outcome [6] | Potency [7] | max response [8] 14.2%

COc1ccc(CCN(C)CCCC(C#N)(c2cc(OC)c(OC)c(OC)c2)C(C)C)cc1OC (stereo not drawn)
inactive: Potency [1] | outcome [2] | Potency [3] | outcome [4] | outcome [5] | outcome [6] | Potency [7] | max response [8] 12.4% and 4.11%

CC1=C(C)C(=O)C(CCCCC#CCCCC#CCO)=C(C)C1=O
active: Potency [8] 14.1 µM
inactive: Potency [1] | outcome [2] | Potency [3] | outcome [4] | outcome [5] | outcome [6] | Potency [7]

NS(=O)(=O)c1cc2c(cc1Cl)NC(C1CC3C=CC1C3)NS2(=O)=O (stereo not drawn)
inactive: Potency [1] | outcome [2] | Potency [3] | outcome [4] | outcome [5] | outcome [6] | Potency [7] | max response [8] -0.791% and -20.2%

NC(Cc1ccc(Cl)cc1)C(=O)O (stereo not drawn)
inactive: Potency [1] | outcome [2] | Potency [3] | outcome [4] | outcome [5] | outcome [6] | Potency [7] | max response [8] 3.16%

Nc1ncn([C@@H]2O[C@H](CO)[C@@H](O)[C@H]2O)c(=O)n1
121%: activity, percent of control [14]
103%: remaining parasite growth % (stronger effect = lower value) [13]
137%: remaining proliferation (% of control), lower = more inhibition [15]
inactive: outcome [9] | outcome [2] | outcome [4] | outcome [10] | max response [11] -13.9% and 0.747% | outcome [6] | Potency [7] | max response [8] -3.69% and 12.2% | outcome [12]

CN1C(=O)CC[C@H]1c1cccnc1
inactive: Potency [1] | outcome [2] | Potency [3] | outcome [4] | outcome [6] | Potency [7] | max response [8] 3.71% and 23.6%

CN1CCN(C2=Nc3ccccc3Oc3ccc(Cl)cc32)CC1
inactive: Potency [1] | outcome [2] | outcome [4] | outcome [5] | outcome [6] | Potency [7] | max response [8] 15.1% and -7.99%

CCOC(=O)C1=C(C)NC(C)=C(C(=O)OC)C1c1cccc([N+](=O)[O-])c1 (stereo not drawn)
inactive: Potency [1] | outcome [2] | outcome [4] | outcome [5] | outcome [6] | Potency [7] | max response [8] 5.7%

c1ccc2c(c1)CCCC2C1=NCCN1 (stereo not drawn)
inactive: Potency [1] | outcome [2] | Potency [3] | outcome [4] | outcome [6] | Potency [7] | max response [8] -2.52% and 13.8%
